# Data taken from the supplement of paper PMC9492666.
# Counter-ions that a name gives are not always drawn.
# Assays:
# Settings in all cases: 72 h
# HCC1937 [1] = assay: relative cell viability, compound + erastin, vs DMSO (fraction of DMSO control); higher = less growth inhibition
# MDA-MB-231 [2] = assay: as above
# HCC1937 [3] = assay: relative cell viability, compound + RSL3, vs DMSO (fraction of DMSO control); higher = less growth inhibition
# MDA-MB-231 [4] = assay: as above
# HCC1937 [5] = assay: relative cell viability, compound alone, vs DMSO (fraction of DMSO control); higher = less growth inhibition
# MDA-MB-231 [6] = assay: as above
# 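For relative cell viability, compound + RSL3, vs DMSO in this document: breast cancer cell viability read out with the CCK-8 kit after co-treatment of each compound with the ferroptosis inducer RSL3.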
# 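For relative cell viability, compound + erastin, vs DMSO in this document: viability read by CCK-8 kit in 96-well plates, part of a combination screen pairing lipid-metabolism-targeting compounds with erastin.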
# 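For relative cell viability, compound alone, vs DMSO in this document: viability read out with the CCK-8 kit in 96-well plates, screening a set of 303 compounds acting on lipid metabolism targets.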
smiles,measurement,setting,value
CCCCCCCCCCCCCCCC(=O)NCCO [Palmidrol] + CCOc1ccccc1-n1c(C(C)N2CCN(C(=O)COc3ccc(Cl)cc3)CC2)nc2ccccc2c1=O [erastin],relative cell viability,HCC1937 [1],0.91
same,relative cell viability,MDA-MB-231 [2],0.938
C/C=C/c1cc(OC)c(OC)cc1OC [alpha-Asarone] + COC(=O)c1ccc([C@H]2c3[nH]c4ccccc4c3C[C@H](C(=O)OC)N2C(=O)CCl)cc1 [RSL3],relative cell viability,HCC1937 [3],0.452
same,relative cell viability,MDA-MB-231 [4],0.541
COc1ccc(CN2CCNCC2)c(OC)c1OC [Trimetazidine dihydrochloride] + COC(=O)c1ccc([C@H]2c3[nH]c4ccccc4c3C[C@H](C(=O)OC)N2C(=O)CCl)cc1 [RSL3],relative cell viability,HCC1937 [3],0.782
same,relative cell viability,MDA-MB-231 [4],0.607
NNC(=O)c1nn(Cc2ccc(Cl)cc2Cl)c2ccccc12 [Adjudin],relative cell viability,HCC1937 [5],0.767
same,relative cell viability,MDA-MB-231 [6],0.757
COc1ccc(CN2CCNCC2)c(OC)c1OC [Trimetazidine dihydrochloride],relative cell viability,HCC1937 [5],1.09
same,relative cell viability,MDA-MB-231 [6],0.823
Cc1cc(SCc2sc(-c3ccc(C(F)(F)F)c(F)c3)nc2C)ccc1OCC(=O)O + COC(=O)c1ccc([C@H]2c3[nH]c4ccccc4c3C[C@H](C(=O)OC)N2C(=O)CCl)cc1 [RSL3],relative cell viability,HCC1937 [3],0.59
same,relative cell viability,MDA-MB-231 [4],0.668
O=C(Oc1ccc([N+](=O)[O-])cc1)N1CCC(C(O)(c2ccc3c(c2)OCO3)c2ccc3c(c2)OCO3)CC1 + COC(=O)c1ccc([C@H]2c3[nH]c4ccccc4c3C[C@H](C(=O)OC)N2C(=O)CCl)cc1 [RSL3],relative cell viability,HCC1937 [3],0.483
same,relative cell viability,MDA-MB-231 [4],0.618
O=C1C=CC[C@@H]2[C@H]3CCCN4CCC[C@@H](CN12)[C@@H]34 [Sophocarpine] + COC(=O)c1ccc([C@H]2c3[nH]c4ccccc4c3C[C@H](C(=O)OC)N2C(=O)CCl)cc1 [RSL3],relative cell viability,HCC1937 [3],0.621
same,relative cell viability,MDA-MB-231 [4],0.502
CC(C)=CCC[C@](C)(O)[C@H]1CC[C@]2(C)[C@@H]1[C@H](O)C[C@@H]1[C@@]3(C)CC[C@H](O)C(C)(C)[C@@H]3[C@@H](O[C@@H]3O[C@H](CO)[C@@H](O)[C@H](O)[C@H]3O)C[C@]12C [Ginsenoside Rh1],relative cell viability,HCC1937 [5],1.09
same,relative cell viability,MDA-MB-231 [6],1.03
C/C=C/c1cc(OC)c(OC)cc1OC [alpha-Asarone],relative cell viability,HCC1937 [5],0.855
same,relative cell viability,MDA-MB-231 [6],0.976
CCC1=N[C@H]2C[C@@]3(C(=O)N(OC)c4ccccc43)[C@H]3CC1[C@@H]2CO3 [Humantenmine] + COC(=O)c1ccc([C@H]2c3[nH]c4ccccc4c3C[C@H](C(=O)OC)N2C(=O)CCl)cc1 [RSL3],relative cell viability,HCC1937 [3],0.585
same,relative cell viability,MDA-MB-231 [4],0.679
O=C(NCCN1CCC2(CC1)C(=O)NCN2c1ccccc1)c1ccc2ccccc2c1 + COC(=O)c1ccc([C@H]2c3[nH]c4ccccc4c3C[C@H](C(=O)OC)N2C(=O)CCl)cc1 [RSL3],relative cell viability,HCC1937 [3],0.229
same,relative cell viability,MDA-MB-231 [4],0.51
C[C@]12CC[C@@H](O)C[C@@H]1CC[C@@H]1[C@@H]2CC[C@]2(C)C(=O)CC[C@@H]12 [Androsterone] + COC(=O)c1ccc([C@H]2c3[nH]c4ccccc4c3C[C@H](C(=O)OC)N2C(=O)CCl)cc1 [RSL3],relative cell viability,HCC1937 [3],0.919
same,relative cell viability,MDA-MB-231 [4],0.658
CCC1=N[C@H]2C[C@@]3(C(=O)N(OC)c4ccccc43)[C@H]3CC1[C@@H]2CO3 [Humantenmine],relative cell viability,HCC1937 [5],0.922
same,relative cell viability,MDA-MB-231 [6],0.978
Cc1c2c(=O)n(-c3ccccc3Cl)[nH]c2cc(=O)n1Cc1ccccn1 + CCOc1ccccc1-n1c(C(C)N2CCN(C(=O)COc3ccc(Cl)cc3)CC2)nc2ccccc2c1=O [erastin],relative cell viability,HCC1937 [1],0.72
same,relative cell viability,MDA-MB-231 [2],0.784
C[C@@H]1C(=O)O[C@H]2[C@H](O)[C@@]34O[C@@H]5OC(=O)[C@H](O)[C@@]56[C@H](C(C)(C)C)[C@H](O)C(OC3=O)[C@]64[C@@]12O (some centres undefined) [Ginkgolide C] + COC(=O)c1ccc([C@H]2c3[nH]c4ccccc4c3C[C@H](C(=O)OC)N2C(=O)CCl)cc1 [RSL3],relative cell viability,HCC1937 [3],0.699
same,relative cell viability,MDA-MB-231 [4],0.692
C[C@@H]1C(=O)O[C@H]2[C@H](O)[C@@]34O[C@@H]5OC(=O)[C@H](O)[C@@]56[C@H](C(C)(C)C)[C@H](O)C(OC3=O)[C@]64[C@@]12O (some centres undefined) [Ginkgolide C],relative cell viability,HCC1937 [5],1.15
same,relative cell viability,MDA-MB-231 [6],1.08
O=C(Nc1cccnc1)N1CCC(Cc2cccc(Oc3ccc(C(F)(F)F)cn3)c2)CC1 + CCOc1ccccc1-n1c(C(C)N2CCN(C(=O)COc3ccc(Cl)cc3)CC2)nc2ccccc2c1=O [erastin],relative cell viability,HCC1937 [1],0.663
same,relative cell viability,MDA-MB-231 [2],0.374
CC1CC(OC(=O)C(O)c2ccccc2)CC(C)(C)C1 (centres undefined) [Cyclandelate] + CCOc1ccccc1-n1c(C(C)N2CCN(C(=O)COc3ccc(Cl)cc3)CC2)nc2ccccc2c1=O [erastin],relative cell viability,HCC1937 [1],0.828
same,relative cell viability,MDA-MB-231 [2],0.606
O=C(CBr)c1ccc(O)cc1 [PTP Inhibitor I] + COC(=O)c1ccc([C@H]2c3[nH]c4ccccc4c3C[C@H](C(=O)OC)N2C(=O)CCl)cc1 [RSL3],relative cell viability,HCC1937 [3],0.674
same,relative cell viability,MDA-MB-231 [4],0.577
CC(C)=CCC[C@](C)(O)[C@H]1CC[C@]2(C)[C@@H]1[C@H](O)C[C@@H]1[C@@]3(C)CC[C@H](O)C(C)(C)[C@@H]3[C@@H](O[C@@H]3O[C@H](CO)[C@@H](O)[C@H](O)[C@H]3O)C[C@]12C [Ginsenoside Rh1] + COC(=O)c1ccc([C@H]2c3[nH]c4ccccc4c3C[C@H](C(=O)OC)N2C(=O)CCl)cc1 [RSL3],relative cell viability,HCC1937 [3],0.654
same,relative cell viability,MDA-MB-231 [4],0.679
O=C(NCCN1CCC2(CC1)C(=O)NCN2c1ccccc1)c1ccc2ccccc2c1,relative cell viability,HCC1937 [5],0.491
same,relative cell viability,MDA-MB-231 [6],0.689
O=C(CBr)c1ccc(O)cc1 [PTP Inhibitor I],relative cell viability,HCC1937 [5],1.17
same,relative cell viability,MDA-MB-231 [6],0.937
C[C@@]12C[C@@H](c3ccoc3)OC(=O)[C@@H]1CC[C@]1(C)[C@H]2[C@@H]2C=C[C@@]1(O)C(=O)O2 [Columbin] + COC(=O)c1ccc([C@H]2c3[nH]c4ccccc4c3C[C@H](C(=O)OC)N2C(=O)CCl)cc1 [RSL3],relative cell viability,HCC1937 [3],0.564
same,relative cell viability,MDA-MB-231 [4],0.642
CCc1c(C(=O)C(N)=O)c2c(OCC(=O)O)cccc2n1Cc1ccccc1 [Varespladib] + COC(=O)c1ccc([C@H]2c3[nH]c4ccccc4c3C[C@H](C(=O)OC)N2C(=O)CCl)cc1 [RSL3],relative cell viability,HCC1937 [3],0.449
same,relative cell viability,MDA-MB-231 [4],0.574
O=C(Oc1ccc([N+](=O)[O-])cc1)N1CCN(Cc2cccc(Oc3ccccc3)c2)CC1 + COC(=O)c1ccc([C@H]2c3[nH]c4ccccc4c3C[C@H](C(=O)OC)N2C(=O)CCl)cc1 [RSL3],relative cell viability,HCC1937 [3],0.673
same,relative cell viability,MDA-MB-231 [4],0.473
O=C(O)c1cc(F)c2nc(N3[C@@H]4CC[C@H]3C[C@@H](OCc3c(-c5ccccc5OC(F)(F)F)noc3C3CC3)C4)sc2c1 [Tropifexor] + CCOc1ccccc1-n1c(C(C)N2CCN(C(=O)COc3ccc(Cl)cc3)CC2)nc2ccccc2c1=O [erastin],relative cell viability,HCC1937 [1],0.658
same,relative cell viability,MDA-MB-231 [2],0.652
C[C@]12CC[C@@H](O)C[C@@H]1CC[C@@H]1[C@@H]2CC[C@]2(C)C(=O)CC[C@@H]12 [Androsterone],relative cell viability,HCC1937 [5],1.33
same,relative cell viability,MDA-MB-231 [6],1.08
NNC(=O)c1nn(Cc2ccc(Cl)cc2Cl)c2ccccc12 [Adjudin] + COC(=O)c1ccc([C@H]2c3[nH]c4ccccc4c3C[C@H](C(=O)OC)N2C(=O)CCl)cc1 [RSL3],relative cell viability,HCC1937 [3],0.557
same,relative cell viability,MDA-MB-231 [4],0.45
C[C@]12C=CC(=O)N[C@@H]1CC[C@@H]1[C@@H]2CC[C@]2(C)[C@@H](C(=O)Nc3cc(C(F)(F)F)ccc3C(F)(F)F)CC[C@@H]12 [Dutasteride] + CCOc1ccccc1-n1c(C(C)N2CCN(C(=O)COc3ccc(Cl)cc3)CC2)nc2ccccc2c1=O [erastin],relative cell viability,HCC1937 [1],0.573
same,relative cell viability,MDA-MB-231 [2],0.596
CCc1c(C(=O)C(N)=O)c2c(OCC(=O)O)cccc2n1Cc1ccccc1 [Varespladib],relative cell viability,HCC1937 [5],0.797
same,relative cell viability,MDA-MB-231 [6],0.842
Cc1cc(SCc2sc(-c3ccc(C(F)(F)F)c(F)c3)nc2C)ccc1OCC(=O)O,relative cell viability,HCC1937 [5],1.21
same,relative cell viability,MDA-MB-231 [6],0.892
C[C@@]12C[C@@H](c3ccoc3)OC(=O)[C@@H]1CC[C@]1(C)[C@H]2[C@@H]2C=C[C@@]1(O)C(=O)O2 [Columbin],relative cell viability,HCC1937 [5],0.968
same,relative cell viability,MDA-MB-231 [6],1.06
O=C(Oc1ccc([N+](=O)[O-])cc1)N1CCN(Cc2cccc(Oc3ccccc3)c2)CC1,relative cell viability,HCC1937 [5],0.79
same,relative cell viability,MDA-MB-231 [6],0.782
O=C(Oc1ccc([N+](=O)[O-])cc1)N1CCC(C(O)(c2ccc3c(c2)OCO3)c2ccc3c(c2)OCO3)CC1,relative cell viability,HCC1937 [5],0.911
same,relative cell viability,MDA-MB-231 [6],0.901
N[C@@H](Cc1c[nH]cn1)C(=O)O [histidine] + CCOc1ccccc1-n1c(C(C)N2CCN(C(=O)COc3ccc(Cl)cc3)CC2)nc2ccccc2c1=O [erastin],relative cell viability,HCC1937 [1],0.592
same,relative cell viability,MDA-MB-231 [2],0.706
O=C1C=CC[C@@H]2[C@H]3CCCN4CCC[C@@H](CN12)[C@@H]34 [Sophocarpine],relative cell viability,HCC1937 [5],0.762
same,relative cell viability,MDA-MB-231 [6],0.906
CC(C)(C)c1ccc(-c2nc3ccccc3[nH]2)cc1 + CCOc1ccccc1-n1c(C(C)N2CCN(C(=O)COc3ccc(Cl)cc3)CC2)nc2ccccc2c1=O [erastin],relative cell viability,HCC1937 [1],0.225
same,relative cell viability,MDA-MB-231 [2],0.295
CN(C)c1cccc(-c2c3c(=O)n(-c4ccccc4Cl)[nH]c3cc(=O)n2C)c1 + CCOc1ccccc1-n1c(C(C)N2CCN(C(=O)COc3ccc(Cl)cc3)CC2)nc2ccccc2c1=O [erastin],relative cell viability,HCC1937 [1],0.61
same,relative cell viability,MDA-MB-231 [2],1.23
COc1ccc(Nc2ccn(-c3ccccc3)n2)cc1 + CCOc1ccccc1-n1c(C(C)N2CCN(C(=O)COc3ccc(Cl)cc3)CC2)nc2ccccc2c1=O [erastin],relative cell viability,HCC1937 [1],0.686
same,relative cell viability,MDA-MB-231 [2],0.902
CCOC(=O)C(C)(C)Oc1ccc(Cl)cc1 [Clofibrate] + CCOc1ccccc1-n1c(C(C)N2CCN(C(=O)COc3ccc(Cl)cc3)CC2)nc2ccccc2c1=O [erastin],relative cell viability,HCC1937 [1],0.801
same,relative cell viability,MDA-MB-231 [2],0.653
Cc1nc2ccc(NCc3cccc(C(F)(F)F)c3)cc2n(CCNC(=O)CO)c1=O + CCOc1ccccc1-n1c(C(C)N2CCN(C(=O)COc3ccc(Cl)cc3)CC2)nc2ccccc2c1=O [erastin],relative cell viability,HCC1937 [1],0.618
same,relative cell viability,MDA-MB-231 [2],0.89
